Experimental findings from PubChem BioAssay are described below.

The structures appear in SMILES notation. Active and inactive are the calls of the source.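 Rule for the calls, unless noted: active = RAM network inhibition above 8.4% in each of two replicates, 3 SD over the compound average; inconclusive = above 8.4% inhibition in only one replicate; inactive = 8.4% inhibition or less in each replicate.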

One assay is described as follows: inhibitors of the yeast RAM network, pilot screen, dse1pr::URA3 reporter, 5-FOA selection (AID 869;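 active = inhibition over a set limit, the all-compound mean plus 3 SD, in both replicate runs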;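 note: 0% = DMSO wells with no growth and 100% = 10 µM 1-NA-PP1 with full growth; RAM network block rescues cells from 5-FOA so hits raise OD615 growth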). The conditions noted are these: S. cerevisiae dse1pr::URA3 5-FOA growth, OD615, 2 d; at 10 µM; hits give high values; strain carries analog-sensitive mutant Cbk1 kinase.
As for `CCOC(=O)N1CCN(C(=O)c2cc3cc(Br)ccc3oc2=O)CC1`, the inhibition was 0.665% (inactive).
The same measure, in the same setting: as for `Cc1cc(NC(=O)C2CC(c3ccc(F)cc3)=NO2)no1` (centres undefined), the figure is -0.08% (inactive).
Same read-out and setting: with `Cc1nnc(NC(=O)CSc2nnc(Cc3cccn3C)n2-c2cccc(C(F)(F)F)c2)s1` the figure was 0.075% (inactive); with `O=C(c1cncc(Br)c1)N1CCN(c2ccc(N3CCOCC3)nn2)CC1`, 0.48% (inactive); with `Cc1nnc2ccc(N3CCN(C(=O)c4ccccc4)CC3)nn12`, 1.42% (inactive).

The next assay is described as follows: RAM signaling pathway blockade in yeast – S. cerevisiae, Pdr1DBD-CYC8 efflux-inhibited sensitized strain, primary screen (AID 1298).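 Note: 0% = DMSO untreated cells without growth and 100% = 10 µM 1-NA-PP1 full growth; higher means more yeast growth rescued from 5-FOA killing.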 The conditions noted are these: S. cerevisiae cbk1-as DSE1-URA3 strain, 5-FOA growth OD615, 2 d; at 50 µM; hits give high values.
With `Cc1ncc(CO)c2cc(S(=O)(=O)c3ccc(F)cc3)c(=O)oc12`, the RAM network inhibition was 1.42% (inactive).
Still for that read-out and setting: with `CCC(SCC(=O)OC)C(=O)Nc1nnc(C(C)C)s1` (centres undefined) the figure was 2.05% (inactive); with `C=CCOC(=O)C1=C(C)NC(C)=C(C(=O)OCC=C)C1c1ccc(O)cc1`, 2.05% (inactive); with `CC(=O)c1ccc(OCC(O)CN2CCOCC2)cc1` (centres undefined), 0.84% (inactive).
The same measure, in the same setting: with `CCOc1cc(-c2nc(-c3ccncc3)no2)cc(OCC)c1OCC` the figure was 5.16% (inactive).
Consider `O=C1CC(c2cccs2)CC(O)=C1C=NCCN1CCNCC1` (centres undefined), for which the RAM network inhibition is -0.42% (inactive).
On to `OC(COc1ccc2ccccc2c1)CN1CCN(c2ccc(F)cc2)CC1` (centres undefined), for which the RAM network inhibition is 1.23% (inactive).
Regarding `O=C(Nc1ccc(SC(F)F)cc1)C1=COCCO1`, the RAM network inhibition is 5.17% (inactive).
`COc1ccc(NS(=O)(=O)c2ccc3c(c2)oc(=O)n3C)c(OC)c1`: the RAM network inhibition is 9.99% (inactive).
On the same count and under the same terms, with `COc1ccccc1C1CC(=O)NC(SCC(=O)Nc2ccccc2)=C1C#N` (centres undefined) the figure was 1.38% (inactive); with `CC(=O)Nc1ccccc1NC(=O)C(F)(F)F`, 0.88% (inactive).
Still for that read-out and setting: as for `CCOC(=O)C1=C(C)S/C(=C\N(C)C)C1=O`, the figure is -2.3% (inactive).
The same measure, in the same setting: as for `Cc1ccc(-n2nnc3c(=O)n(CC(=O)NCc4ccco4)cnc32)cc1`, the figure is 7.68% (inactive); as for `O=C(Cn1c(=O)sc2ccccc21)N1CCOCC1`, 0.67% (inactive).
Regarding `CCOCCOC(=O)C1=C(C)NC2=C(C(=O)CC(c3cccs3)C2)C1c1ccsc1` (centres undefined), the RAM network inhibition is 6.89% (inactive).
Still for that read-out and setting: as for `CC1CC(C)CN(CCCNC(=O)Cn2ncc3c(=O)oc4ccccc4c32)C1` (centres undefined), the figure is 5% (inactive); as for `CCC(C#CCN1CCCCC1)(CC)OCCC#N`, 4.07% (inactive); as for `CC1CCCCC1NC(=O)c1ccc(CNc2c(N3CCCC3)c(=O)c2=O)cc1` (centres undefined), 0.72% (inactive).
The same measure, in the same setting: with `Cc1ccc(-c2nc3cccnc3o2)cc1NC(=O)COc1ccc(Cl)cc1C` the figure was 8.1% (inactive); with `CCCCCn1c(=O)[nH]c2c(c1=O)CCC2`, 0.26% (inactive); with `CCN(c1ccccc1)c1cc(C)nc2nc(C)nn12`, 4.74% (inactive).
On the same count and under the same terms, with `COc1ccc(C(=O)c2cnc(C(C)C)n2C)cc1` the figure was 4.97% (inactive); with `O=C1C(C=NCc2ccco2)=C(O)c2ccccc21`, -0.41% (inactive); with `C=CCn1cc(C(=O)NCCCOC)c(=O)c2cc(S(=O)(=O)N3CCC(C)CC3)ccc21`, -0.52% (inactive).
As to `NC(=O)c1oc2ccccc2c1NC(=O)CCc1ccccc1`, the RAM network inhibition was 3.76% (inactive).
As for `CCCSc1nc2c(c(=O)n1CC)SC(C)C2` (centres undefined), the RAM network inhibition is 2.48% (inactive).
The same measure, in the same setting: as for `CCOC(=O)Cn1c(=O)oc2cc(S(=O)(=O)Nc3ccc(F)cc3)ccc21`, the figure is 7.5% (inactive); as for `COc1ccc(CCNC(=O)CSc2nnnn2-c2ccccc2)cc1`, 6.52% (inactive); as for `CCn1cc(C2=NC(C(C)C)CO2)c2ccccc21` (centres undefined), 2.06% (inactive).
For `O=C(Cn1cnc2c(cnn2-c2ccccc2)c1=O)N1CCOCC1`, the RAM network inhibition is 1.17% (inactive).
As to `COc1ccc(N(CC(=O)Nc2ccc3c(c2)OCCO3)S(=O)(=O)c2c(C)nn(C)c2C)cc1`, the RAM network inhibition is 4.15% (inactive).
Consider `COC(=O)C1=C(C)N(C)C(C)=C(C(=O)OC)C1c1ccsc1`, for which the RAM network inhibition is 2.51% (inactive).
Still for that read-out and setting: as for `O=c1c2c3c(sc2nc2n1CCCCC2)CCCC3`, the figure is 0.62% (inactive); as for `CCN=C(NCC)SC1CC(=O)N(c2cccc(OC)c2)C1=O` (centres undefined), 7.47% (inactive).
Same read-out and setting: as for `CCOC(=O)N1CCN(C(=O)c2cc3cc(Br)ccc3oc2=O)CC1`, the figure is -1.94% (inactive).
Take `Cc1cc(NC(=O)C2CC(c3ccc(F)cc3)=NO2)no1` (centres undefined): the RAM network inhibition was 4.62% (inactive).
For `Cc1nnc(NC(=O)CSc2nnc(Cc3cccn3C)n2-c2cccc(C(F)(F)F)c2)s1`, the RAM network inhibition was 3.85% (inactive).
As for `O=C(c1cncc(Br)c1)N1CCN(c2ccc(N3CCOCC3)nn2)CC1`, the RAM network inhibition is 4.09% (inactive).
Same read-out and setting: with `Cc1nnc2ccc(N3CCN(C(=O)c4ccccc4)CC3)nn12` the figure was 2.92% (inactive).

As a reminder, the inhibition is the drop in the measured response relative to a control, in per cent.
